This is an account of results in PubChem BioAssay (Tox21).

For assay [1], the target named is Estrogen receptor beta (Homo sapiens) (UniProt Q92731). Briefly: qHTS assay to identify small molecule antagonists of the estrogen receptor beta (ER-beta) signaling pathway (AID 1259378; active = well fitted inhibition curve with a large enough effect in the signal ratio in the repeat runs, not every such curve was filed as active; the % refers to the signal ratio; also: potency is read from the fitted curve at half-maximal effect). The method in brief: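 Antagonist mode: compounds added to beta-lactamase reporter HEK293T ER-beta-UAS cells stimulated with E2 (1nM final), 16 hr at 37C. LiveBLAzer B/G FRET substrate, 2 hours room temperature, fluorescence read-out.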

A short description of assay [2]: qHTS assay to identify small molecule agonists of the androgen receptor (AR) signaling pathway in the presence of an antagonist - cell viability counter screen (AID 1259379). Also: nearly all actives have a fitted effect of over 25% in size. Also: potency is read from the fitted curve at half-maximal effect. The method in brief: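 MDA-kb2 human breast carcinoma cells (stable MMTV-luciferase, AR/GR responsive) were seeded 3,000 cells/well, pre-incubated 5 hr at 37C without CO2, then given 3.0uM nilutamide and compounds at 15 concentrations for 16 hr. Viability was read by CellTiter-Fluor fluorescence.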

Assay [3] in a line: qHTS assay to identify small molecule agonists of the estrogen receptor beta (ER-beta) signaling pathway - cell viability counter screen (AID 1259380). Also: nearly all actives have a fitted effect of over 30% in size. Also: potency is read from the fitted curve at half-maximal effect. The method in brief: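 ER-beta-UAS-bla HEK293T cells in medium with 2% charcoal-stripped FBS were preincubated 6 hr at 37C, dosed with compound in DMSO for 16 hr, then after the bla read, CellTiter-Glo was added for 30 min at room temperature; luminescence recorded.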
In general terms: qHTS replaces the single test concentration by a dilution series.

Assay [4] concerns the target Androgen receptor (Homo sapiens) (UniProt P10275). The assay is described as follows: qHTS assay to identify small molecule agonists of the androgen receptor (AR) signaling pathway in the presence of an antagonist (AID 1259381; calls by dose curve; also: nearly all actives have a fitted effect of over 15% in size; also: potency is read from the fitted curve at half-maximal effect). The method in brief: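 MDA-kb2 human breast carcinoma cells carrying an MMTV-luciferase reporter (AR- and GR-responsive) were treated with compounds at 15 concentrations plus 3.0uM final nilutamide for 16hr at 37C without CO2; luminescence was read after ONE-Glo addition.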

The target of assay [5] is Estrogen receptor (Homo sapiens) (UniProt P03372). Briefly: qHTS assay to identify small molecule agonists of the estrogen receptor alpha (ER-alpha) signaling pathway in the presence of an antagonist (AID 1259383; calls by dose curve; also: top concentration of the series differs between compounds; nearly all actives have a fitted effect of over 15% in size). The method in brief:
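VM7Luc4E2 cells (endogenous full-length ER-alpha, 4×ERE-luciferase) were precultured 5 days in phenol red-free medium with 10% charcoal-stripped FBS, given 10.0nM ICI-182,780 (final), then treated with compounds at 15 concentrations for 22hr at 37C; luminescence read with ONE-Glo.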

A short description of assay [6]: qHTS assay to identify small molecule agonists or antagonists of the thyroid stimulating hormone receptor (TSHR) signaling pathway - wild type cell line counter screen (AID 1259384; calls by dose curve). The method in brief: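 Counter screen in untransfected Hek293: compounds (15-point titration, triplicate) plus phosphodiesterase inhibitor Ro20-1724 added after 18 h plating; 30 min RT. Intracellular cAMP via competitive d2/cryptate immunoassay, 1 h incubation.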

Assay [7] concerns the target Thyrotropin receptor (Homo sapiens) (UniProt P16473). The assay is described as follows: qHTS assay to identify small molecule antagonists of the thyroid stimulating hormone receptor (TSHR) signaling pathway (AID 1259385; calls by dose curve; also: nearly all actives have a fitted effect of over 20% in size; also: potency is read from the fitted curve at half-maximal effect). The method in brief: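 Antagonist mode: compound-treated TSHR-expressing HEK293 cells were stimulated with 1.5 ng/mL TSH (final) in presence of Ro20-1724 for 30 min at RT. HTRF cAMP detection after 1 h; each compound tested at 15 concentrations, triplicate.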

A short description of assay [8]: qHTS assay to identify small molecule agonists of the estrogen receptor alpha (ER-alpha) signaling pathway in the presence of an antagonist - cell viability counter screen (AID 1259386).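 Also: series mostly up to about 92 µM; cells exposed to compounds for 22 h at 37 °C before the viability read; nearly all actives have a fitted effect of over 30% in size.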 The method in brief:
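VM7Luc4E2 cells (endogenous full-length ER-alpha, 4×ERE-luciferase) were held 5 days in phenol red-free medium with 10% charcoal-stripped FBS, plated, then given 10.0nM ICI-182,780 and compounds at 15 concentrations for 22hr at 37C; viability read by CellTiter-Fluor fluorescence.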

Assay [9] concerns the target Progesterone receptor (Homo sapiens) (UniProt P06401). Briefly: qHTS assay to identify small molecule agonists of the progesterone receptor (PR) signaling pathway (AID 1346784; calls by dose curve; also: nearly all actives have a fitted effect of over 30% in size). The method in brief:
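PR-UAS-bla HEK 293T cells (beta-lactamase reporter under UAS) in 2% charcoal-stripped FBS, dosed with 23 nL compound after 6 hr, incubated 16hr at 37C. LiveBLAzer B/G FRET substrate added, fluorescence read after 2 hours.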

For assay [10] the target is unchanged. Briefly: qHTS assay to identify small molecule antagonists of the progesterone receptor (PR) signaling pathway (AID 1346795; active = well fitted inhibition curve with a large enough effect in the signal ratio in the repeat runs, not every such curve was filed as active; the % refers to the signal ratio; also: potency is read from the fitted curve at half-maximal effect). The method in brief:
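PR-UAS-bla HEK293T cells with beta-lactamase reporter under UAS control, in 2% charcoal-stripped FBS, treated with compounds plus 1 nM promegestone (R5020, final) for 16 hr at 37C. Read-out: FRET beta-lactamase substrate fluorescence after 2 hr at room temperature.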

Assay [11] in a line: qHTS assay to identify small molecule antagonists of the progesterone receptor (PR) signaling pathway - cell viability counter screen (AID 1346798). Also: series mostly up to about 92 µM; nearly all actives have a fitted effect of over 50% in size. The method in brief: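 PR-UAS-bla HEK293T cells, 3,000/well in 2% charcoal-stripped FBS medium, dosed with compounds plus R5020 agonist and incubated 16 h at 37C. Viability then measured in the same wells by CellTiter-Glo luminescence after 30 min at RT.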

The nature of assay [12]: qHTS assay to identify small molecule agonists of the progesterone receptor (PR) signaling pathway - cell viability counter screen (AID 1346799; calls by dose curve; also: nearly all actives have a fitted effect of over 45% in size). The method in brief: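 Counter screen in the PR-UAS-bla HEK293T wells (2% charcoal-stripped FBS, 16 h compound exposure at 37 C) after the bla read. CellTiter-Glo added, 30 min at room temperature, luminescence read as cell viability.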

A short description of assay [13]: qHTS assay to identify small molecule antagonists of the TGF-beta/Smad signaling pathway - cell viability counter screen (AID 1346824). Also: nearly all actives have a fitted effect of over 50% in size. Also: potency is read from the fitted curve at half-maximal effect. The method in brief:
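Cytotoxicity counter-screen run in the same wells as the beta-lactamase Smad reporter read: CellTiter-Glo luminescence after 30 min at room temperature. HEK 293T SBE-bla cells had 5 hr compound exposure at 37 C with TGF-beta1 (0.25 ng/mL stock).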

Assay [14] is described as follows: qHTS assay to identify small molecule agonists of the TGF-beta/Smad signaling pathway - cell viability counter screen (AID 1346829). Also: nearly all actives have a fitted effect of over 45% in size. Also: potency is read from the fitted curve at half-maximal effect. The method in brief: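 Cytotoxicity counter screen: CellTiter-Glo luminescence (30 min, room temperature) measured in the SBE-bla HEK 293T reporter wells after 5 hr compound treatment at 37 C and the 2 hr substrate step.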
A short description of assay [15]: qHTS assay to identify small molecule agonists of the TGF-beta/Smad signaling pathway (AID 1346859; active = well fitted activation curve with a large enough effect in the signal ratio in the repeat runs, not every such curve was filed as active; the % refers to the signal ratio; also: series mostly up to about 77 µM). The method in brief: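 SBE-bla HEK293T cells plated overnight, then compound exposure for 5 h at 37 C. Beta-lactamase reporter read with LiveBLAzer B/G FRET substrate after 2 h at room temperature, fluorescence at 405 nm excitation, 460/530 nm emission.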
The target in assay [16] is Thyrotropin-releasing hormone receptor (Homo sapiens) (UniProt P34981). Briefly: qHTS assay to identify small molecule antagonists of the thyrotropin-releasing hormone receptor (TRHR) signaling pathway (AID 1346877; active = well fitted inhibition curve with a large enough effect in the repeat runs, not every such curve was filed as active; also: series mostly up to about 51 µM). The method in brief: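 TRHR-expressing HEK293 cells were seeded, cultured 18 h at 37 °C, then loaded with calcium dye for 2 h. Compounds were pre-incubated 5 min at room temperature before 1 nM TRH (final) was added, and kinetic fluorescence was recorded for 3 min.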

Assay [17] shares this target. Briefly: qHTS assay to identify small molecule agonists of the thyrotropin-releasing hormone receptor (TRHR) signaling pathway (AID 1346891; calls by dose curve; also: series mostly up to about 58 µM). The method in brief:
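HEK293 cells expressing TRHR plated 18 h at 37 C/5% CO2, calcium dye-loaded 2 h at 37 C, then compound added (agonist mode); kinetic calcium fluorescence read 3 min at 1 s intervals; 15 concentrations in triplicate.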

Assay [18] is described as follows: Human pregnane X receptor (PXR) small molecule agonists, qHTS cell viability counter screen (AID 1346977). Also: nearly all actives have a fitted effect of over 50% in size. Also: potency is read from the fitted curve at half-maximal effect. The method in brief:
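PXR-Luc HepG2 cells (2,000/well, 5% charcoal-stripped FBS) preincubated 5 hr, then exposed to compounds 24 hr at 37 C. Viability read in the same wells by CellTiter-Fluor fluorescence, reagent added at 23 hr, 1 hr incubation.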

Assay [19] is described as follows: Caspase-3/7 induction in HepG2 cells by small molecules, qHTS assay (AID 1346978). Also: nearly all actives have a fitted effect of over 15% in size. Also: potency is read from the fitted curve at half-maximal effect. The method in brief:
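Caspase-3/7 induction was measured by Caspase-Glo 3/7 luminescence (30 min, room temperature) after a 17 hr compound exposure of wild-type HepG2 cells seeded at 2,000 per well and pre-incubated 5 hr.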

Assay [20] can be described thus: qHTS assay to identify small molecule antagonists of the estrogen receptor beta (ER-beta) signaling pathway - cell viability counter screen (AID 1259382). Also: nearly all actives have a fitted effect of over 55% in size. Also: potency is read from the fitted curve at half-maximal effect. The method in brief:
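ER-beta-UAS-bla HEK293T cells (2,000/well, 2% charcoal-stripped FBS) were pre-incubated 6 hr at 37C, then given compound plus 1nM final 17-beta-estradiol for 16 hr. Viability was read in the same wells by CellTiter-Glo luminescence after 30 min at room temperature.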

Values joined by “and” are separate entries in the source; they are usually repeats but may differ in a detail not shown here. Equal values may be shown once. Records with an inconclusive call do not appear. A structure can be active in one record and inactive in another. Active and inactive are the calls of the source. Unless noted, calls follow the shape of the dose curve; as a rule, active = well fitted curve in the direction sought with a large enough effect in the repeat runs; inconclusive = weak or mixed curves; inactive = no such curve, though single readings can be large; an effect the other way counts as inactive or inconclusive.

Thyrotropin receptor (Homo sapiens), sequence (P16473 whole entry, looked up): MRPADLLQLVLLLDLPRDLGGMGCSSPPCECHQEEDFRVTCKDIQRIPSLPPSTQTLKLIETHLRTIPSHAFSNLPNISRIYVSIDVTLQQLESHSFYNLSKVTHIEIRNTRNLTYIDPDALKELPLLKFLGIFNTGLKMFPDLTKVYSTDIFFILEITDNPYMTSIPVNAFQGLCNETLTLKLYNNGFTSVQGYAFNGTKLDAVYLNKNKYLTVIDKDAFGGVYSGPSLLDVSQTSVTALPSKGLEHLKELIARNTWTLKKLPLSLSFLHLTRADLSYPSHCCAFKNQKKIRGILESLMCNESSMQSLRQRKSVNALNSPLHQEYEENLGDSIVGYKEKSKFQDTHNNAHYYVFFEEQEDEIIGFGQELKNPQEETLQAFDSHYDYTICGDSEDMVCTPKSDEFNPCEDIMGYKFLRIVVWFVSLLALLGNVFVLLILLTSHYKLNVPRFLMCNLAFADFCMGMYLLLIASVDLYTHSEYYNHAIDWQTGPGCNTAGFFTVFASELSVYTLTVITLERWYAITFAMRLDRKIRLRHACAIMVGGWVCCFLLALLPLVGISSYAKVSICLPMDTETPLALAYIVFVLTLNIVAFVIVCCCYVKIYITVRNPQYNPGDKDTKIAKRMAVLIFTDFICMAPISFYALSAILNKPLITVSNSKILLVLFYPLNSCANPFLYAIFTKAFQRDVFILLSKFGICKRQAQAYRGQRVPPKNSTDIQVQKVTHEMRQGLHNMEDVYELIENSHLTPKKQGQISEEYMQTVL
Estrogen receptor beta (Homo sapiens), sequence (Q92731 whole entry, looked up): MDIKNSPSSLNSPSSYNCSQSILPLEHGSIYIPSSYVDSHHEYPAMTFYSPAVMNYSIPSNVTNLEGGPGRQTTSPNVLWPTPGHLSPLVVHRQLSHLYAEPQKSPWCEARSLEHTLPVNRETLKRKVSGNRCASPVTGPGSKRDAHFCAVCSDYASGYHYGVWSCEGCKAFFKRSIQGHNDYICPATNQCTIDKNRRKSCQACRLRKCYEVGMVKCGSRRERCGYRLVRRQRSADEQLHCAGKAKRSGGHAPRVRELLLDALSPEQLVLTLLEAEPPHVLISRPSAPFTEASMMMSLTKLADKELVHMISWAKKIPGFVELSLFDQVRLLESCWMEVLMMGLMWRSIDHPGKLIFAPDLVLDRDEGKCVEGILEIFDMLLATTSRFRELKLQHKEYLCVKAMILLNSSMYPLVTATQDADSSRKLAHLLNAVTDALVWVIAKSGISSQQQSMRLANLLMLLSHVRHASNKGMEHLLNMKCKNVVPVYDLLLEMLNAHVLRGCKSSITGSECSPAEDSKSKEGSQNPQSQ
Androgen receptor (Homo sapiens), sequence (P10275 whole entry, looked up): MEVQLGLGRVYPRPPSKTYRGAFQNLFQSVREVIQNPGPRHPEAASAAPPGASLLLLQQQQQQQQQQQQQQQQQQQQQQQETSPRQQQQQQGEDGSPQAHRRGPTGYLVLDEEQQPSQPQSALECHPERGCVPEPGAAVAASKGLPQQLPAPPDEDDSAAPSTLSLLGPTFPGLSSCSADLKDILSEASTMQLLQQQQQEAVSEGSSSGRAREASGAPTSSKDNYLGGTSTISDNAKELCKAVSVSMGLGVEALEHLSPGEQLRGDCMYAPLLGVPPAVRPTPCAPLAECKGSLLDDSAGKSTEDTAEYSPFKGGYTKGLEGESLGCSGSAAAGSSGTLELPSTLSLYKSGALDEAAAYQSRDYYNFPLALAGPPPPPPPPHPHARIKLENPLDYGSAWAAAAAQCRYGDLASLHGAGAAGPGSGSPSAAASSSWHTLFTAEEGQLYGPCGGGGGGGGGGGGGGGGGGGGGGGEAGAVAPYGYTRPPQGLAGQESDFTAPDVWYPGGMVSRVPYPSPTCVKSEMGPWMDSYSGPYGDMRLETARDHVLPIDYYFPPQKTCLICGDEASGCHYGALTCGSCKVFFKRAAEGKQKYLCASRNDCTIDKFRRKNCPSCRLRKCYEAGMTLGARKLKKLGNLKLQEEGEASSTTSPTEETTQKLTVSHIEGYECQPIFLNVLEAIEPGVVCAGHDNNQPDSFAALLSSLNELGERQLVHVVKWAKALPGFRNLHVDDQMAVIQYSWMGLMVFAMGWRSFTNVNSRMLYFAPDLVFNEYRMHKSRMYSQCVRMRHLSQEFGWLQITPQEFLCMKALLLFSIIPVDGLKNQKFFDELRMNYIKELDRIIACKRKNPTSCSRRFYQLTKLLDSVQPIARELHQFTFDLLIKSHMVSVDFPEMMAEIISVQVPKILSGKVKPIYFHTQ
Estrogen receptor (Homo sapiens), sequence (P03372 whole entry, looked up): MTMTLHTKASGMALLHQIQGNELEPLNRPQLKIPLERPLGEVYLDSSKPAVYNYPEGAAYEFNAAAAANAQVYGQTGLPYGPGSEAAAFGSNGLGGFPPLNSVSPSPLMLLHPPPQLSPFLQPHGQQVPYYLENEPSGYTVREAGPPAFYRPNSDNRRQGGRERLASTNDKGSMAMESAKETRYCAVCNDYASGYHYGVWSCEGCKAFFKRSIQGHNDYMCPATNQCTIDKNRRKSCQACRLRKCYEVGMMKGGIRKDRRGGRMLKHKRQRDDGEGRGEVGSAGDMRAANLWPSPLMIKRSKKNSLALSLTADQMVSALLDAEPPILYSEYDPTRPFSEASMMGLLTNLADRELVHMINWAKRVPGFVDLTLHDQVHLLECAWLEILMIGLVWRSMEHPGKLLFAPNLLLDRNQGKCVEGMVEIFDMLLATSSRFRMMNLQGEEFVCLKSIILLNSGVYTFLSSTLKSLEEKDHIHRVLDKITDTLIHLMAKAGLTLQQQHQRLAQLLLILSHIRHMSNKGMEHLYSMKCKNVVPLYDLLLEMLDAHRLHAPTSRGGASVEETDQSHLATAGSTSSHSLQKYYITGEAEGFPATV
Thyrotropin-releasing hormone receptor (Homo sapiens), sequence (P34981 whole entry, looked up): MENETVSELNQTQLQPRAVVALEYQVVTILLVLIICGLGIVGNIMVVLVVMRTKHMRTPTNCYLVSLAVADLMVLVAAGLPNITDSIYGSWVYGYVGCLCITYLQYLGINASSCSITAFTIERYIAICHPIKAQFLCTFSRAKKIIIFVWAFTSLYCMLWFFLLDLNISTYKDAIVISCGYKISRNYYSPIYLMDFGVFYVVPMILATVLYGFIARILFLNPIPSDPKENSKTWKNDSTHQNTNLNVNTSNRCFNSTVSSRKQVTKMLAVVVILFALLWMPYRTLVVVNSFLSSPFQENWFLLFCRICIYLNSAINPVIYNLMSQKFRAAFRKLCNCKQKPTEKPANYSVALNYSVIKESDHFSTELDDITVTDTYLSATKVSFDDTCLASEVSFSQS
Progesterone receptor (Homo sapiens), sequence (P06401 whole entry, looked up): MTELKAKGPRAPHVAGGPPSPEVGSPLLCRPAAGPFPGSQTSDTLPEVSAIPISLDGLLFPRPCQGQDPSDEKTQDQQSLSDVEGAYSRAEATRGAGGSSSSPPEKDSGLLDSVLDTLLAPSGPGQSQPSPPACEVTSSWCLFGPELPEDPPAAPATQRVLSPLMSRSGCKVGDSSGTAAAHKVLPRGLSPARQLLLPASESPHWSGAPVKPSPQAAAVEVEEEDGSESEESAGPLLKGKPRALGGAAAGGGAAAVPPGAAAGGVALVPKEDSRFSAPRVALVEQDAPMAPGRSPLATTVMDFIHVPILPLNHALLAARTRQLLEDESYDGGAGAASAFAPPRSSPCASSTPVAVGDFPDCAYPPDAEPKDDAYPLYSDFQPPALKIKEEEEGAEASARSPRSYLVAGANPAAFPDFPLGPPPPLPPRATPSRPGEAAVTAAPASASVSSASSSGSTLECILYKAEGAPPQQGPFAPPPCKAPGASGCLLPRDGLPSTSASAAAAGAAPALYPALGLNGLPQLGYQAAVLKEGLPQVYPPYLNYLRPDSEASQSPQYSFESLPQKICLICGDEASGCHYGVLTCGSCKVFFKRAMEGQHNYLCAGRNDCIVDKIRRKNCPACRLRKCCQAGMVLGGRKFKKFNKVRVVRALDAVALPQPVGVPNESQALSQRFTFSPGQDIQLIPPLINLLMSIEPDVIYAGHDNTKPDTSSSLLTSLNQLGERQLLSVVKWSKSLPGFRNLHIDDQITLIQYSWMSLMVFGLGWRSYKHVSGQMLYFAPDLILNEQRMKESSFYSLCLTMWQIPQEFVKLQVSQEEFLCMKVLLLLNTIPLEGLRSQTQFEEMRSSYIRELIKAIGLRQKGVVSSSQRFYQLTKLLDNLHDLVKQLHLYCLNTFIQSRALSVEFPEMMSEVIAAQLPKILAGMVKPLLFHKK

As to `Cc1ccc(C(=O)Cl)cc1`, the Potency entry in [1], in [2], in [3], in assay [4], in [5] and in assay [7] was “inactive” in each case. The Potency entry in [8], in assay [9], in assay [10], in assay [11], in assay [12] and in assay [13] was “inactive” each time. For the same compound, the Potency result in [14], in assay [16], in assay [17], in assay [18] and in assay [19] was “inactive” each time. In addition, the compound was classed as inactive in assay [6] and in assay [15].
Turning to `Clc1ccc(C(c2ccc(Cl)cc2)C(Cl)(Cl)Cl)cc1`, the Potency in assay [1] is 13.7 µM (active) and 7.5 µM (active); in [3] it was 61.6 µM (active) and 54.5 µM (active); in assay [7] it was 30.9 µM (active) and 54.5 µM (active); in assay [10], 7.7 µM (active) and 5.96 µM (active); in assay [14] it was 55.3 µM (active) and inactive. Further, the Potency result in assay [2], in assay [20], in assay [8], in assay [11], in assay [13] and in [17] was “inactive” each time. For the same compound, the Potency result in [18] and in assay [19] was “inactive” throughout. The outcome in assay [15] was inactive.
As for `CC(C)CBr`, the Potency entry in assay [1], in assay [2], in [3], in assay [20], in [5] and in [7] was “inactive” throughout. The Potency entry in [8], in assay [9], in assay [10], in assay [11], in assay [12] and in [13] was “inactive” each time. The Potency entry in assay [14], in assay [17], in [18] and in [19] was “inactive” each time. Moreover, the Potency in [4] is 0.386 µM (active). The call in assay [6] and in assay [15] was inactive.
On to `CC(C)C1CCC(Cc2ccc(Cl)cc2)C1(O)Cn1cncn1` (stereo not given), for which the Potency is 24.1 µM (active) in assay [1]; 67.9 µM (active) in assay [2]; 67.9 µM (active) in assay [3]; 67.9 µM (active) in [20]; 3.4 µM (active) in assay [10]; 54.4 µM (active) in assay [13]. Moreover, the Potency in assay [18] is 48.1 µM (active); in [19], 67.9 µM (active). Besides, the Potency entry in [5] and in [17] was “inactive” in each case. Besides, the call in assay [6] was inactive.
For the compound `CCc1ccccc1C`, the Potency result in assay [1], in assay [2], in [3], in assay [4], in [20] and in assay [5] was “inactive” throughout. In addition, the Potency result in assay [7], in assay [8], in [9], in [10], in [11] and in assay [12] was “inactive” each time. Besides, the Potency result in [13], in [14], in assay [18] and in assay [19] was “inactive” in each case. Besides, the result in assay [6] and in [15] was inactive.
In the case of `COC(=O)N(C(=O)N1COC2(C(=O)OC)Cc3cc(Cl)ccc3C2=N1)c1ccc(OC(F)(F)F)cc1` (stereo not given), the Potency result in assay [1], in assay [2], in assay [3], in assay [4], in assay [20] and in assay [5] was “inactive” each time. Further, the Potency result in assay [7], in assay [8], in [9], in assay [11], in assay [12] and in [13] was “inactive” in each case. The Potency entry in [14], in assay [18] and in assay [19] was “inactive” each time. For the same compound, the Potency in assay [10] is 29.8 µM (active). In addition, the compound was classed as inactive in assay [15].
Take `ClCc1ccccc1CCl`: the Potency result in assay [1], in assay [3], in assay [20], in [5], in assay [7] and in assay [8] was “inactive” each time. In addition, the Potency result in assay [9], in assay [10], in [11], in assay [12], in assay [13] and in assay [14] was “inactive” each time. Also, the Potency result in assay [17], in assay [18] and in [19] was “inactive” each time. For the same compound, the Potency in assay [2] was 61.1 µM (active). Further, the compound was classed as inactive in assay [15].
